Assay outcomes deposited in PubChem BioAssay by National Center for Advancing Translational Sciences (NCATS).
Hits are enriched below; roughly 0.99% of the tested compounds scored in any of these assays.
TRPML1 inh: qHTS for Inhibitors of the Human Mucolipin Transient Receptor Potential 1 (TRPML1); Mucolipin-1 (Homo sapiens), Q9GZU1; TRPML1-inducible cells, Ca2+ dye fluorescence, FDSS; active compounds read low; inhibition of EC80 agonist-evoked calcium signal; activity change, negative = inhibition, % (no concentration beside the values); actives 0.02% (n = 390,000); AID 624415, 2012; in the data active means activity change below about -50%; inconclusive means between about -30% and that limit;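 further: stimulus is agonist 54-4 at its EC80 concentration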
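Tet-induced TRPML1-DL cells loaded with Ca8 no-wash calcium dye were read kinetically on FDSS. Compound addition was followed by EC80 agonist 54-4 (4 uM final); inhibition was read over 110 s.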
TRHR enhancer: qHTS for Small Molecule Agonists and Allosteric Enhancers of Human TRH Receptor: Primary Screen for Enhancers | Thyrotropin-releasing hormone receptor (Homo sapiens), P34981 | TRHR cells, fluo-8 calcium fluorescence, EC20 TRH enhancement | enhancement, % at 2 µM | actives 0.66% (n = 360,000) | AID 493056, 2011; in the data active means enhancement above about 30%
Target sequence (P34981 whole entry, looked up): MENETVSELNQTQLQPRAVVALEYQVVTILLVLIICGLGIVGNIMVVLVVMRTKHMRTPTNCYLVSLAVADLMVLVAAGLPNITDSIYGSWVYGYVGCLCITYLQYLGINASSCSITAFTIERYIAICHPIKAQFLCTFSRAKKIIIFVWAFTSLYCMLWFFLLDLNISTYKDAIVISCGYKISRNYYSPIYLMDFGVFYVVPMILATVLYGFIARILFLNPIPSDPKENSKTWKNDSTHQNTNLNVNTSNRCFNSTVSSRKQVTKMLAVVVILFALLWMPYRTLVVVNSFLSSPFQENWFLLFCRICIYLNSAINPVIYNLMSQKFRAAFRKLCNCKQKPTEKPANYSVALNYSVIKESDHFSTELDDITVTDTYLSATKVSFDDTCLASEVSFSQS
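Enhancer read-out: after compound pinning and an initial kinetic agonist-mode read, an EC20 of TRH (10 nM final) was injected and fluo-8 calcium signal (Ex 480/Em 530) followed at 1 s/cycle for 100 cycles in TRHR-expressing cells.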
TRPML1 agonist: qHTS for Agonists of the Human Mucolipin Transient Receptor Potential 1 (TRPML1). Mucolipin-1 (Homo sapiens), Q9GZU1. TRPML1-expressing cells, Ca2+ dye fluorescence, FDSS. activation, % (concentration not given with the values). actives 0.12% (n = 410,000); in the data active means activation above about 50%; inconclusive means mostly about 30% to 49%
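In this qHTS format, compounds were pin-transferred onto Ca8-dye-loaded TRPML1-DL cells induced with Tet overnight, and intracellular Ca2+ fluorescence was recorded kinetically for 110 s after a 10 s baseline. A subsequent 4uM final 54-4 (EC80) addition followed by a second 110 s read served as the antagonist phase.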
TRPV1 agonist: HTS Assay for Compounds that Act as Agonists of the Vanilloid Receptor 1; Transient receptor potential cation channel subfamily V member 1 (Homo sapiens), Q8NER1; TRPV1-expressing cells, Fluo-8 calcium influx, agonist mode; activation, % at 8.33 µM; actives 0.19% (n = 320,000); in the data active means activation above about 80%; inconclusive means between about 30% and that limit
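Cells expressing TRPV1 were dye-loaded with Fluo-8 and read kinetically: 10 s baseline, 3 min after compound (agonist portion), then 2 min after EC20 capsaicin (allosteric enhancer portion). Calcium-bound dye fluorescence at 480/520 nm.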
TRHR ag: qHTS for Small Molecule Agonists and Allosteric Enhancers of Human TRH Receptor: Primary Screen for Agonists. AID 493084, 2011. activation, % at 2 µM. TRHR cells, calcium flux fluo-8, FDSS agonist mode. actives 0.18% (n = 360,000). Thyrotropin-releasing hormone receptor (Homo sapiens), P34981; in the data active means activation above about 30%
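Read-out: compound-evoked intracellular calcium rise in TRHR cells, fluo-8 dye, kinetic FDSS fluorescence at 1 s/cycle following a 10-cycle baseline. Cells cultured overnight before dye loading (30 min–1.5 h, RT).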
TRPV1 potentiator: HTS Assay for Compounds that Act as Potentiators of the Vanilloid Receptor 1; Transient receptor potential cation channel subfamily V member 1 (Homo sapiens), Q8NER1; TRPV1-expressing cells, Fluo-8 calcium influx, capsaicin EC20 potentiation; potentiation, % at 8.33 µM; actives 0.02% (n = 320,000); AID 540277, 2011; in the data active means potentiation above about 80%; inconclusive means between about 30% and that limit
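Fluo-8 calcium influx in TRPV1-expressing cells, kinetic read (ex 480/em 520 nm). Compound added and read 3 min for agonist activity, followed by capsaicin at EC20 final and 2 min further read for enhancement.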
A number is an active result; 0 = inactive; ? = inconclusive; - = no result given; ! = a repeat was not active.

SMILES	TRPML1 inh	TRHR enhancer	TRPML1 agonist	TRPV1 agonist	TRHR ag	TRPV1 potentiator
O=C(NCc1ccccc1Cl)c1ccc(-n2cnc3cccnc32)cc1	0	0	0	-	0	-
Cc1onc(-c2ccccc2Cl)c1C(=O)NNC(=O)c1ccc(F)cc1	0	0	0	0	0	0
COc1ccc2c(c1)C/C(=C\c1ccc(N(C)C)cc1)C2=O	-	-	72	-	-	-
CCOc1ccc2noc3c2c1C(=O)c1ccccc1-3	0	0	0	?	45.9	0
CCCCCCC1CCC(C(=O)N2CCOCC2)CC1 (configuration not stated)	0	0	0	89	0	0
Cc1ccc(F)cc1NCC(=O)Nc1ccc(Br)cc1	0	0	0	0	0	0
COc1ccc(/C=C/C(=O)NCC(=O)N/N=C(/C)c2ccco2)cc1	0	0	0	0	0	0
COC(=O)c1cc(C)nc2c1c(=O)nc(SCc1ccccc1F)n2C1CC1	0	0	0	-	0	-
Cc1ccc(C)c(N2CCN(CCCNC(=O)Cn3ncc4c5ccccc5n(C)c4c3=O)CC2)c1	0	0	0	-	0	-
O=C(Oc1ccc2c(c1)O/C(=C\c1ccncc1)C2=O)c1cccs1	0	0	0	0	0	0
COc1ccc(CCNC(=O)c2ccc3c(c2)N(Cc2ccccc2Cl)C(=O)c2ccccc2S3)cc1OC	0	0	0	-	0	-
COc1cccc2cc(C(=O)NCCc3c(C)[nH]c4ccc(F)cc34)c(=O)oc12	0	38.7	0	-	0	-
Cc1cc(C)c(Cn2c3ccccc3c3cnn(CC(=O)NCc4ccc(Cl)cc4)c(=O)c32)c(C)c1	0	0	0	-	0	-
Cc1ccc(S(=O)(=O)Nc2ccc(S(=O)(=O)Nc3nccs3)cc2)c([N+](=O)[O-])c1	0	58	0	0	0	0
COc1ccc(NC(=O)C2CCCN(S(=O)(=O)c3ccc4[nH]c(=O)ccc4c3)C2)cc1OC (configuration not stated)	0	39!	0	0	0	0
Cn1nnnc1Sc1ncnc2scc(I)c12	-	0	-	-	0	-
COc1cc(/C=C/C(=O)CC(=O)/C=C/c2ccc(O)c(OC)c2)ccc1O	0	0	55.2!	?	106.8	0
O=c1c2[nH]c3cc(Br)sc3c2cnn1Cc1ccccc1F	-	0	-	-	0	-
O=C(C[n+]1cc(Br)cc(Br)c1)c1ccc2c(c1)CCCC2	-	-	0	-	-	-
COC(=O)c1cc(NC(=O)c2cccc(Cl)c2)c(=O)oc1/C=C/Nc1cc(C)cc(C)c1	-	0	-	0	38	0
Cc1cc(Cl)ccc1NC(=O)CCCn1nc(C)c2c(C)n(-c3ccccc3)nc2c1=O	0	0	0	-	0	-
O=C(CNC(=O)c1ccccc1)N[C@@H](C(=O)Nc1cc(C(F)(F)F)ccc1Cl)c1ccccc1	-	0	-	-	0	-
Cc1cc2c(s1)c1cnn(Cc3c(F)ccc(C)c3F)c(=O)c1n2C	-	0	-	-	0	-
NC(=Nc1ccccc1)Nc1ccccc1	0	0	0	0	96	0
O=C(CSc1ccc(-c2ccc(Cl)cc2)nn1)N1CCCc2ccccc21	0	0	0	0	0	0
SMILES	TRPML1 inh	TRHR enhancer	TRPML1 agonist	TRPV1 agonist	TRHR ag	TRPV1 potentiator
O=C(Nc1ccc(C(F)(F)F)cc1)N1CCC(N2CCCCC2)CC1	0	0	0	-	0	-
Cc1nn(Cc2ccc(Cl)cc2)c(C)c1NC(=O)CCCn1nc(C)c([N+](=O)[O-])c1C	0	0	0	93	0	0
O=C(c1cc2ccccc2oc1=O)N1CCCC1	0	0	0	0	0	0
COc1cc(C(=O)NCC(=O)N/N=C/c2ccccn2)cc(OC)c1OC	0	35	0	0	0	0
CCOC(=O)c1cccc(NS(=O)(=O)c2cc3[nH]c(=O)c(=O)[nH]c3cc2C)c1	0	46	0	-	0	-
Cc1cccc(N2CCN(C(=O)CCCn3c(=O)[nH]c4ccsc4c3=O)CC2C)c1 (configuration not stated)	0	0	0	0	0	0
O=C(CNC(=O)c1ccc2cc[nH]c2c1)OC(C(=O)Nc1cc(C(F)(F)F)ccc1Cl)c1ccccc1 (configuration not stated)	-	0	-	-	0	-
O=C1c2cccc3cc(Br)cc(c23)C(=O)N1Nc1ccc(Br)cc1	0	0	0	0	0	0
CCc1cccc(NC(=O)CCc2c(C)nc3c(c2C)c(=O)n(C)c(=O)n3C)c1	0	0	0	-	0	-
O=C(N/N=C/c1c(O)n(-c2ccc(Cl)cn2)c(=O)c2ccccc12)C1CC1	0	0	0	0	0	0
COc1cc(/C=c2\s/c(=C(/C#N)C(=O)N3CCCC3)n(-c3ccccc3)c2=O)ccc1O	0	0	?	0	72	0
Cc1ccc(C(=O)CCC(=O)OCC(=O)Nc2nnc(-c3ccccc3)o2)cc1	0	40	0	0	0	0
CCOc1ccccc1N(CC)C(=O)c1cc2c(=O)n(CC)c3ccccc3c2s1	0	50	0	-	0	-
CN(C)S(=O)(=O)c1ccc(S(=O)(=O)N(Cc2ccco2)Cc2ccccc2Cl)cc1	0	0	64	0	0	0
N#Cc1ccccc1NC(=O)CSc1nc(-c2ccccc2)cc(C(F)(F)F)c1C#N	0	0	0	-	41.6	-
NC(=O)c1oc2ccccc2c1NC(=O)c1nc2ccccc2s1	0	0	0	0	0	0
CCOC(=O)C1C(=O)C=C(c2ccc(C)cc2)CC1c1ccccc1 (configuration not stated)	0	0	0	0	0	0
CCOC(=O)C(/C=C(\C#N)C(=O)OCC)=C(/N)N1CCN(c2ccc(Cl)cc2)CC1	0	0	69	0	0	0
Cc1cccc(N(C(=O)c2csnn2)C(C(=O)NC2CCCCC2)c2ccccn2)c1C (configuration not stated)	0	38.1	0	0	0	0
NC1=NC(=O)/C(=C/c2ccc(OCC(=O)O)cc2)S1	-	0	-	0	0	0
CCCCc1cc(=O)oc2cc(OCC(=O)N(CC)CC)ccc12	0	0	0	0	0	0
O=C(NNC(=O)C1CCCC1)c1ccccc1F	0	35	0	0	0	0
Cc1ccccc1OCC(=O)NCC(c1ccc(Cl)cc1)N1CCCCC1 (configuration not stated)	0	0	0	-	0	-
Cc1ccc(CC(=O)Nc2nccs2)cc1C	0	32	0	0	0	0
CCN(CC)C1=NS(=O)(=O)c2cc([N+](=O)[O-])ccc21	0	34.3	0	0	0	0
